# Assays:
# Assay in all cases: PBM binding z-score (relative to random genomic background probes); higher = stronger binding; sequences stand for … in GC…GCGATTGACAGCGTAGAATGAAGG
# [1] = test system: PPARg:RXRa DBDmut IVT, anti-RXR (DBD mutation: RXRa K156A/R161A, NR concentration 270 nM, RXRa partner concentration 90 nM)
# Summary of the method: (§1)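 Antibodies against each partner of ligand-free nuclear receptor dimers (one per run) detected binding on custom Agilent 4×180K protein-binding microarrays after 1 h incubation. The double-stranded probes had 34-nt variable regions carrying direct-repeat seeds, single-nucleotide variants, half-site ablations and random human genomic background sequences. Binding z-scores, from regression-normalized fluorescence, use the random background probes as reference.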
# [2] = test system: PPARg:RXRa IVT, anti-PPARg (NR concentration 270 nM, RXRa partner concentration 90 nM)
# Summary of the method: as §1
# [3] = test system: PPARg DBDmut:RXRa IVT, anti-PPARg (DBD mutation: PPARg1 K132A/R137A, NR concentration 270 nM, RXRa partner concentration 90 nM)
# Summary of the method: as §1
# [4] = test system: PPARg DBDmut IVT, anti-PPARg (DBD mutation: PPARg1 K132A/R137A, NR concentration 270 nM)
# Summary of the method: as §1
# [5] = test system: PPARg homodimer (NR concentration 180 nM)
# Summary of the method: as §1
# [6] = test system: PXR:RXRa (NR concentration 270 nM, RXRa partner concentration 90 nM)
# Summary of the method: as §1
# [7] = test system: PXR homodimer (NR concentration 270 nM)
# Summary of the method: as §1
# [8] = test system: RARa:RXR (NR concentration 270 nM, RXRa partner concentration 90 nM)
# Summary of the method: as §1
# [9] = test system: RARa homodimer (NR concentration 270 nM)
# Summary of the method: as §1
# [10] = test system: RARb:RXRa (NR concentration 270 nM, RXRa partner concentration 90 nM)
# Summary of the method: as §1
# [11] = test system: RARb homodimer (NR concentration 270 nM)
# Summary of the method: as §1
# [12] = test system: RARg:RXRa (NR concentration 270 nM, RXRa partner concentration 90 nM)
# Summary of the method: as §1
# [13] = test system: RARg homodimer (NR concentration 270 nM)
# Summary of the method: as §1
# [14] = test system: RXRa DBDmut IVT, anti-RXR (DBD mutation: RXRa K156A/R161A, NR concentration 90 nM)
# Summary of the method: as §1
# [15] = test system: RXRa homodimer (NR concentration 180 nM)
# Summary of the method: as §1
# [16] = test system: THRa:RXRa (NR concentration 90 nM, RXRa partner concentration 90 nM)
# Summary of the method: as §1
# [17] = test system: THRa homodimer (NR concentration 90 nM)
# Summary of the method: as §1
# [18] = test system: VDR homodimer (NR concentration 270 nM)
# Summary of the method: as §1
Sequence,PBM binding z-score [1],PBM binding z-score [2],PBM binding z-score [3],PBM binding z-score [4],PBM binding z-score [5],PBM binding z-score [6],PBM binding z-score [7],PBM binding z-score [8],PBM binding z-score [9],PBM binding z-score [10],PBM binding z-score [11],PBM binding z-score [12],PBM binding z-score [13],PBM binding z-score [14],PBM binding z-score [15],PBM binding z-score [16],PBM binding z-score [17],PBM binding z-score [18]
CCTCGGAGGACAGAAGGACAGAGCTGTCCGCTTT,-0.418,-0.913,-0.956,-1.82,-0.605,-0.689,-0.621,-0.66,-0.614,0.716,0.278,-0.0569,0.674,-0.277,-0.555,0.672,-0.622,-0.357
TCGCCTAGGTCATTGGGCCAGTATAGTACGCATC,3.09,3.38,-0.283,-0.432,1.52,1.74,0.00603,2.24,-0.44,3.66,2.87,3.95,3.88,2.13,2.69,2.68,0.959,1.57
CGTCCAAGGTCAGCATGTCAGTGAAAGCGACGTG,2.52,2.35,-0.0905,-0.674,2.58,2.41,0.102,3.01,0.765,4.93,3.99,5.21,6,2.51,4.01,3.54,2.02,0.761
CTCCCAAGGTGAACAAGGTCGTTGATTACTATTC,1.99,2.07,-0.441,-0.154,0.903,2.42,1.92,2.14,-0.0783,2.03,2.05,1.68,1.41,0.991,1.7,3.19,2.26,2.22
TATACAGGGTCAAATGCCAGAGTACGAATGTCGA,2.62,4.6,3.56,3.07,3.17,4.3,1.12,5.47,1.22,4.55,3.11,5.88,4.98,3.42,6.54,3.6,0.982,3.62
TCTTGTAGATCAACAGGAGTTTAAGAAAGATCGA,1.57,0.487,0.0985,0.197,-0.389,0.514,-0.0735,0.201,-0.584,0.0376,-0.522,0.249,-0.0816,0.335,0.176,-0.275,-1.05,0.485
AGAACGAGGCCAATGAGTTGATAGCACGGGTGGC,1.54,0.862,0.703,0.331,-0.093,0.214,0.741,-0.114,0.0259,0.946,0.127,0.169,0.718,1.01,0.286,0.223,0.00356,1.71
CTCGAAAGGTCGTGCTCAGCTGAGTATACCAAAC,0.87,1.49,0.246,0.618,1.59,2.99,-0.206,3.49,0.13,3.72,2.34,4.28,3.82,2.32,4.89,2.19,-0.199,0.89
TAGCCAAGGTCATGCGGGCCAGTATAGTGTCGGC,1.6,3.47,1.13,0.504,1.92,4.35,1.1,4.48,0.0818,5.09,4.42,5.81,5.79,2.88,5.47,4.14,2.91,3.39
TGTCAAAGTTCAAAGGTAACGCAAGTATCCACAC,0.302,4.95,0.987,0.888,3.82,6.07,4.47,7.09,1.84,5.19,3.97,6.5,6.22,4.42,7.38,3.23,0.0532,4.37
TCTTGTACATCAATAGAGGTTAAGAAAGTGCGCT,1.8,1.66,1.53,1.13,0.454,2.94,0.485,1.98,0.123,1.08,1.31,0.893,0.714,1.08,1.46,1.52,-0.338,-0.116
ATATGTAGGGTAAGGGTCATTCAGGTTGGTTCGC,6.71,7.53,5.99,4.1,6.25,5.47,4.86,5.19,3.71,3.53,4.19,4.59,3.27,2.16,5.38,3.68,2.68,5.02
ATAATGAGGTTATTAAGATCAGGGAATTGCGGTC,3.45,3.21,1.46,0.952,1.12,1.58,0.876,1.76,0.951,1.47,0.912,1.39,1.21,2.09,1.88,2.3,0.964,1.8
AGTCAAAGTTCAGGACGAGGTAACGGAAAGCACG,-0.203,2.06,0.787,0.337,2.37,2.66,1.31,2.62,0.344,4.22,3.17,4.69,4.86,2.73,2.96,3.79,1.74,1.79
